From PubChem BioAssay (NCI)
About 83,000 compounds went through this panel and 20% of them were active in at least one assay; those are over-represented in the sample as a whole.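 96-well plates, one dose, 48 hours. Percent growth reported; active if below 10.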 Active and inactive are the calls of the source.

What was measured:
Assay in all cases: NCI-60 one-dose screen, 48 h (100 = growth as untreated, 0 = no growth, -100 = all killed)
Conditions in all cases: 10 µM unless noted
DU-145 prostate = system: DU-145 prostate
K-562 leukemia = system: K-562 leukemia
MALME-3M melanoma = system: MALME-3M melanoma
MDA-MB-231 breast = system: MDA-MB-231 breast
RXF 393 renal = system: RXF 393 renal
SF-268 CNS = system: SF-268 CNS
SF-295 CNS = system: SF-295 CNS
SF-539 CNS = system: SF-539 CNS
UACC-257 melanoma = system: UACC-257 melanoma
M14 melanoma = system: M14 melanoma

Measured: growth

CC(C)c1cc(CNc2nc(Nc3cc(C4CC4)[nH]n3)cc(N3CCN(C)CC3)n2)on1
active: DU-145 prostate -15.7% | K-562 leukemia 5.67% | MALME-3M melanoma -42.9% | MDA-MB-231 breast 6.11% | RXF 393 renal -54.1% | SF-268 CNS -3.51% | SF-295 CNS 6.84% | SF-539 CNS -61.8% | UACC-257 melanoma -14.3% | M14 melanoma -37.5%

Cc1cc([C@@H](C)Nc2ccccc2C(=O)O)c2nc(N3CCOCC3)cc(=O)n2c1
active: RXF 393 renal -21.1% | SF-295 CNS 9.97%
inactive: DU-145 prostate 57.2% | K-562 leukemia 66.9% | MALME-3M melanoma 40.7% | MDA-MB-231 breast 60.3% | SF-268 CNS 47.6% | SF-539 CNS 19.7% | UACC-257 melanoma 32.8% | M14 melanoma 45.9%

O=C(c1ccc(/C=C/c2n[nH]c3ccccc23)cc1)N1CCNCC1
inactive: DU-145 prostate 39.6% | K-562 leukemia 12.4% | MALME-3M melanoma 10.4% | MDA-MB-231 breast 27.1% | SF-268 CNS 39.2% | SF-295 CNS 51.4% | UACC-257 melanoma 35.9% | M14 melanoma 27.8%
active: RXF 393 renal -15.4% | SF-539 CNS -12%

COc1ccc(C(=O)N2c3ccccc3Sc3ccccc32)c(F)c1
inactive: K-562 leukemia 12.7% | MALME-3M melanoma 46.6% | MDA-MB-231 breast 52.5% | SF-268 CNS 53.1% | UACC-257 melanoma 67.1%
active: DU-145 prostate 5.05% | RXF 393 renal -23.1% | SF-295 CNS 8.85% | SF-539 CNS -15.8% | M14 melanoma 2.04%

Cc1cn(-c2cc(NC(=O)c3ccc(C)c(Nc4nccc(-c5cnccn5)n4)c3)cc(C(F)(F)F)c2)cn1
inactive: DU-145 prostate 82.2% | MALME-3M melanoma 16.6% | MDA-MB-231 breast 55.4% | RXF 393 renal 129% | SF-268 CNS 65.1% | SF-295 CNS 93.9% | SF-539 CNS 98.2% | UACC-257 melanoma 38.4% | M14 melanoma 18.7%
active: K-562 leukemia 4.39%

CCc1cnn2c(NCc3ccc[n+]([O-])c3)cc(N3CCCC[C@H]3CCO)nc12
active: DU-145 prostate 5.68% | K-562 leukemia 1.85% | MALME-3M melanoma -46.3% | MDA-MB-231 breast 2.67% | RXF 393 renal -64.6% | SF-268 CNS 3.65% | SF-295 CNS 3.11% | SF-539 CNS -48.1% | UACC-257 melanoma -42.4% | M14 melanoma -42.5%

COc1cc2c(cc1OCCCN1Cc3ccc(OCCCCC(=O)N4CCC(CCN5CCCC5)CC4)cc3C1)N=C(N)C21CCCC1
inactive: DU-145 prostate 95.2% | MALME-3M melanoma 44% | MDA-MB-231 breast 87.1% | RXF 393 renal 90.2% | SF-268 CNS 85.8% | SF-295 CNS 101% | SF-539 CNS 54.7% | UACC-257 melanoma 85.1% | M14 melanoma 58.2%
active: K-562 leukemia 4.85%

C[C@@H](NC(=O)c1ncnc(N)c1Cl)c1ncc(C(=O)Nc2cc(C(F)(F)F)c(Cl)cn2)s1
inactive: DU-145 prostate 94.9% | K-562 leukemia 11.5% | MDA-MB-231 breast 39% | RXF 393 renal 106% | SF-268 CNS 93% | SF-295 CNS 90.2% | SF-539 CNS 86.4% | M14 melanoma 15%
active: MALME-3M melanoma 3.24% | UACC-257 melanoma -13.9%

CNC(=O)c1c(C)oc2cc(Oc3ncnc4cc(OC)c(OC)cc34)ccc12
inactive: DU-145 prostate 101% | K-562 leukemia 88.4% | MALME-3M melanoma 104% | MDA-MB-231 breast 101% | RXF 393 renal 66.4% | SF-268 CNS 70.7% | SF-295 CNS 96% | SF-539 CNS 41.6% | UACC-257 melanoma 86.6% | M14 melanoma 98.2%

COc1cc(NCCCN)c2ncccc2c1
inactive: DU-145 prostate 109% | K-562 leukemia 89.9% | MALME-3M melanoma 109% | MDA-MB-231 breast 87.5% | RXF 393 renal 93.6% | SF-268 CNS 90.7% | SF-295 CNS 67.8% | SF-539 CNS 88.4% | UACC-257 melanoma 93.7% | M14 melanoma 75.9%

CC(=O)Nc1cccc(-n2c(=O)n(C3CC3)c(=O)c3c(Nc4ccc(I)cc4F)n(C)c(=O)c(C)c32)c1
active: MALME-3M melanoma -0.925% | RXF 393 renal -15.2% | UACC-257 melanoma -21.9% | M14 melanoma 1.71%
inactive: DU-145 prostate 53% | K-562 leukemia 25.5% | MDA-MB-231 breast 18.6% | SF-268 CNS 53% | SF-295 CNS 82.6% | SF-539 CNS 41.1%

O=C(NC1CCNCC1)c1[nH]ncc1NC(=O)c1c(Cl)cccc1Cl
inactive: DU-145 prostate 12.3%
active: K-562 leukemia 5.78% | MALME-3M melanoma -38.8% | MDA-MB-231 breast 1.88% | RXF 393 renal -50% | SF-268 CNS 9.79% | SF-295 CNS 8.53% | SF-539 CNS -41.9% | UACC-257 melanoma -6.15% | M14 melanoma 9.93%

CC(=O)OC(C(=O)c1ccccc1)c1ccccc1 (stereo not given)
inactive: DU-145 prostate 111% | K-562 leukemia 96.5% | MALME-3M melanoma 95.8% | MDA-MB-231 breast 107% | RXF 393 renal 103% | SF-268 CNS 107% | SF-295 CNS 108% | SF-539 CNS 114% | UACC-257 melanoma 107% | M14 melanoma 104%

O=C(Nc1ccc(-c2ccnc(Nc3ccc(N4CCOCC4)cc3)n2)cc1)[C@@H]1CCCN1
inactive: DU-145 prostate 67.1% | K-562 leukemia 16% | MALME-3M melanoma 71.5% | MDA-MB-231 breast 48.6% | SF-268 CNS 55.6% | SF-295 CNS 35.9% | SF-539 CNS 25.3% | UACC-257 melanoma 16.8% | M14 melanoma 51.7%
active: RXF 393 renal 5.11%

C=CCN(/C=C1/C(=O)O[C@H](COC)[C@@]2(C)C1=C(O)C(=O)C1=C2[C@H](OC(C)=O)C[C@]2(C)C(=O)CC[C@@H]12)CC=C
inactive: DU-145 prostate 26.6% | K-562 leukemia 40.9% | MDA-MB-231 breast 42% | SF-268 CNS 29.9% | UACC-257 melanoma 15.8% | M14 melanoma 28.2%
active: MALME-3M melanoma -1.8% | RXF 393 renal -41.1% | SF-295 CNS 5.72% | SF-539 CNS -19.1%

CO[C@H]1C[C@@H]2CC[C@@H](C)[C@@](O)(O2)C(=O)C(=O)N2CCCC[C@H]2C(=O)O[C@H]([C@H](C)C[C@@H]2CC[C@@H](OC(=O)C(C)(CO)CO)[C@H](OC)C2)CC(=O)[C@H](C)/C=C(\C)[C@@H](O)[C@@H](OC)C(=O)[C@H](C)C[C@H](C)\C=C/C=C/C=C/1C
active: RXF 393 renal -16.3% | SF-539 CNS 4.68%
inactive: DU-145 prostate 37.7% | K-562 leukemia 18.3% | MALME-3M melanoma 24% | MDA-MB-231 breast 24.8% | SF-268 CNS 30.9% | SF-295 CNS 13.6% | UACC-257 melanoma 30.4% | M14 melanoma 32.3%

CC(C)CC(=O)Nc1n[nH]c2c1CN(C(=O)C1CCN(C)CC1)C2(C)C
inactive: DU-145 prostate 15.2% | K-562 leukemia 11.1% | MALME-3M melanoma 34.9% | SF-268 CNS 12.1% | SF-295 CNS 41.6% | UACC-257 melanoma 15.5% | M14 melanoma 22.2%
active: MDA-MB-231 breast 8.95% | RXF 393 renal -37.2% | SF-539 CNS -22.3%

CN1CCN(CC(=O)Nc2ccc(-c3nc4ccccc4s3)cc2)CC1
inactive: DU-145 prostate 85.2% | K-562 leukemia 41.8% | MALME-3M melanoma 98.3% | MDA-MB-231 breast 59.8% | RXF 393 renal 54.3% | SF-268 CNS 83% | SF-295 CNS 91.1% | UACC-257 melanoma 105% | M14 melanoma 67.6%
active: SF-539 CNS -31.9%

NC[C@@](O)(c1ccc(Cl)cc1)c1ccc(-c2cn[nH]c2)cc1
active: MALME-3M melanoma -24.7% | RXF 393 renal -6.86% | SF-539 CNS 3.43% | UACC-257 melanoma -23.9% | M14 melanoma 7.61%
inactive: DU-145 prostate 30.3% | K-562 leukemia 17.2% | MDA-MB-231 breast 31.7% | SF-268 CNS 35.5% | SF-295 CNS 28.6%

Cn1cc(-c2ncnc3ccc(-c4cnc(Cl)c(NS(C)(=O)=O)c4)cc23)c2ccccc21
active: MALME-3M melanoma -13.6% | RXF 393 renal -26.7% | SF-295 CNS -9.66% | SF-539 CNS -11.1% | UACC-257 melanoma 5.53% | M14 melanoma 9.65%
inactive: DU-145 prostate 25.2% | K-562 leukemia 48.4% | MDA-MB-231 breast 27.9% | SF-268 CNS 27.5%

CNC(=O)c1cc(Oc2ccc(NC(=O)Nc3ccc(Cl)c(C(F)(F)F)c3)c(F)c2)ccn1
active: K-562 leukemia -3.75% | MALME-3M melanoma -36.3% | MDA-MB-231 breast -57.2% | RXF 393 renal -31.3% | SF-268 CNS -30.6% | SF-295 CNS -47.4% | SF-539 CNS -71.7% | UACC-257 melanoma -50.3% | M14 melanoma -28.1%
inactive: DU-145 prostate 14.9%

NC1=Nc2cc(OCCCN3Cc4ccccc4C3)c(OCC3CC3)cc2C12CCCC2
active: K-562 leukemia -8.16% | MALME-3M melanoma -58.3% | UACC-257 melanoma -47.2% | M14 melanoma -70.2%
inactive: DU-145 prostate 78.6% | MDA-MB-231 breast 36.2% | RXF 393 renal 60.6% | SF-268 CNS 74.1% | SF-295 CNS 64.6% | SF-539 CNS 49.2%

C=CC(=O)Nc1cc2c(Nc3ccc(F)c(Cl)c3)ncnc2cc1OCCCN1CCOCC1
inactive: DU-145 prostate 14.9% | MALME-3M melanoma 27.3% | SF-295 CNS 53.4% | UACC-257 melanoma 35.1%
active: K-562 leukemia 2.24% | MDA-MB-231 breast 0.732% | RXF 393 renal -53.1% | SF-268 CNS -5.09% | SF-539 CNS -24.4% | M14 melanoma -62.3%

CCCCCc1ccc(C)cc1OC(=O)CCl
inactive: DU-145 prostate 109% | K-562 leukemia 98.8% | MALME-3M melanoma 90.9% | MDA-MB-231 breast 110% | RXF 393 renal 103% | SF-268 CNS 105% | SF-295 CNS 102% | SF-539 CNS 112% | UACC-257 melanoma 107% | M14 melanoma 111%

O=C(Cn1ccc2ccccc21)Nc1ccc(-c2nc3ccccc3s2)cc1
inactive: DU-145 prostate 101% | K-562 leukemia 103% | MALME-3M melanoma 108% | MDA-MB-231 breast 108% | RXF 393 renal 113% | SF-268 CNS 96.6% | SF-295 CNS 103% | SF-539 CNS 102% | UACC-257 melanoma 100% | M14 melanoma 108%

CN(C)C[C@@H]1CCn2cc(c3ccccc32)C2=C(C(=O)NC2=O)c2cn(c3ccccc23)CCO1
active: K-562 leukemia -58.7% | MALME-3M melanoma -70.5% | MDA-MB-231 breast -35.8% | RXF 393 renal -72.9% | SF-539 CNS -93.2% | UACC-257 melanoma -20.1% | M14 melanoma 3.4%
inactive: DU-145 prostate 13.2% | SF-268 CNS 36.6% | SF-295 CNS 21%

COc1cc(CCc2cc(NC(=O)c3ccc(N4C[C@@H](C)N[C@@H](C)C4)cc3)n[nH]2)cc(OC)c1
active: K-562 leukemia 8.61% | RXF 393 renal -10.1% | UACC-257 melanoma 3.28%
inactive: DU-145 prostate 37.7% | MALME-3M melanoma 26.6% | MDA-MB-231 breast 44.2% | SF-268 CNS 39.4% | SF-295 CNS 62.4% | SF-539 CNS 16.9% | M14 melanoma 18%
